Tb PFK inh: qHTS Assay to Find Inhibitors of T. brucei phosphofructokinase; ATP-dependent 6-phosphofructokinase (Trypanosoma brucei brucei), O15648; T. brucei PFK, ADP-Glo luminescence; Potency, µM (titrated, usually from 57.5 µM), actives largely listed as inhibitors; actives 0.17% (n = 330,000); also: nearly all actives have a fitted effect of over 60% in size
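In TEA buffer at pH 8.0 with 5 mM MgCl2, enzyme (1.25 nM) converted F6P (0.5 mM) and ATP (0.1 mM) for 45 min at room temperature. ADP product was read by luciferase luminescence.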
PLK1 PBD block: qHTS for Inhibitors of PLK1-PDB (polo-like kinase 1 - polo-box domain): Primary Screen. Serine/threonine-protein kinase PLK1 (Homo sapiens), P53350. Plk1 PBD binding of FITC phosphopeptide, fluorescence polarization. Potency, µM, hits mostly inhibitors. actives 2.8% (n = 360,000). AID 720504, 2013; also: series mostly up to about 57 µM; nearly all actives have a fitted effect of over 65% in size
S-ASM inh: Inhibitors of Secretory Acid Sphingomyelinase (S-ASM): qHTS; Sphingomyelin phosphodiesterase (Homo sapiens), P17405; placental ASM, HMU-PC fluorogenic substrate, 60 min; Potency, µM (highest dose often 57.5 µM), most hits filed as inhibitors; actives 0.006% (n = 340,000); AID 504937, 2011
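Fluorescence read-out (Ex 386 nm, Em 447 nm) after stopping the reaction at pH 10. Enzyme: ASM from human placenta; substrate HMU-PC0, 9 uM final; 60 min, 37 °C. Compound preincubation 10 min, ambient temperature.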
Pin1 inh: qHTS Assay to Find Inhibitors of Pin1; Peptidyl-prolyl cis-trans isomerase NIMA-interacting 1 (Homo sapiens), Q13526; Pin1 FP peptide displacement, HiFluor488, 10 min; Potency, µM (top dose mostly 115 µM), most hits filed as inhibitors; actives 0.009% (n = 390,000); active = well fitted inhibition curve with a large enough effect in the polarisation, with a control signal flat, not every such curve was filed as active; inconclusive = small, poorly fitted or top-dose-only effect, or effect the other way, or a change in a side signal; inactive = no such curve, though single readings can be large or run the other way; the % refers to the polarisation
TDP1 inh: qHTS Assay for Inhibitors of Tyrosyl-DNA Phosphodiesterase (TDP1); Potency, µM (titrated, usually from 130 µM), hits mostly inhibitors; recombinant TDP1, AlphaScreen DNA substrate cleavage; actives 0.28% (n = 350,000); AID 485290, 2010; also: nearly all actives have a fitted effect of over 40% in size
Target sequence (Q9NUW8 whole entry, looked up): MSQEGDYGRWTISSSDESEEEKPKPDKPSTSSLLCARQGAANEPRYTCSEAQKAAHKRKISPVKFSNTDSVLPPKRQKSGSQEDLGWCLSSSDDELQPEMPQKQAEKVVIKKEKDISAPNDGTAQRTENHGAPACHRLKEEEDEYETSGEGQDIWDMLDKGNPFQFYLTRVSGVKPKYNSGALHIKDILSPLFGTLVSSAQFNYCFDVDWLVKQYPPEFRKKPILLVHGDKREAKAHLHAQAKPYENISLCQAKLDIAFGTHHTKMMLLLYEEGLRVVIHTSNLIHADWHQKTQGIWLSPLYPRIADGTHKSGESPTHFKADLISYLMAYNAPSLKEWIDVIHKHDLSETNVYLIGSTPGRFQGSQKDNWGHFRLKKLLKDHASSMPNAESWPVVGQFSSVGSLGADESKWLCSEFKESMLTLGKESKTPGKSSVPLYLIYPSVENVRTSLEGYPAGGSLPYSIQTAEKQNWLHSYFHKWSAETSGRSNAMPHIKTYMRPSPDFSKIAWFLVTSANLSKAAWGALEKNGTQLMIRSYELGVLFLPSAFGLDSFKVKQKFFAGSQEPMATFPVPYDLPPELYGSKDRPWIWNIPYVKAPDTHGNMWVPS
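Enzyme-compound mixtures sat 15 min at room temperature, followed by a 5 min reaction with 15 nM final substrate and 10 min with AlphaScreen beads. Recombinant human Tdp1 was used at 1 nM final.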
VDR inh: Inhibitors of the vitamin D receptor (VDR): qHTS | Vitamin D3 receptor (Homo sapiens), P11473 | Potency, µM, hits mostly inhibitors | AID 504847, 2011 | VDR-SRC2-3 peptide fluorescence polarization, 2 h | actives 0.93% (n = 400,000)
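FP read-out; VDR + SRC2-3 coactivator peptide; 23 nl compound by pintool; 2 h RT incubation; reagents held at 4 deg C, protected from light.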
Each line names hits and unclear results; the compound was inactive in the other large screens. Hits are enriched below; roughly 3.1% of the tested compounds scored in any of these assays. Unless noted, calls follow the shape of the dose curve; as a rule, active = well fitted curve in the direction sought with a large enough effect; inconclusive = small, poorly fitted or top-dose-only effect, or another doubt; inactive = no such curve, though single readings can be large; an effect the other way counts as inactive or inconclusive.

COc1ccc(-c2[nH]ncc2CN2CCC(N3CCSCC3)CC2)c(F)c1	PLK1 PBD block 15µM
COc1ccc2oc(=O)c(C(=O)NCCc3c(C)[nH]c4c(C)cccc34)cc2c1	none (no result: Tb PFK inh, PLK1 PBD block, S-ASM inh)
Nc1cccc(Cl)c1N1CCOCC1	PLK1 PBD block 27µM
Cc1ccc(/C=C/c2onc(C)c2S(=O)(=O)N2CCC(C(=O)N(CCC(C)C)Cc3ccco3)CC2)cc1	none (no result: Tb PFK inh, PLK1 PBD block, S-ASM inh)
Cc1nsc2c1ccc1ccccc12	none
Cc1cc(O)c(C(=O)/C=C/c2ccccc2O)c(=O)o1	PLK1 PBD block 21µM, Pin1 inh inconclusive, VDR inh inconclusive (no result: TDP1 inh)
O=C(O)Cn1cc(C(=S)N2CCOCC2)c2ccccc21	PLK1 PBD block 24µM, VDR inh inconclusive
CCOC(=O)c1c(S(=O)(=O)N2CCCC(C(=O)N3CCN(c4cccc(C)c4C)CC3)C2)c(C)n(C)c1C (stereo not drawn)	none (no result: Tb PFK inh, PLK1 PBD block, S-ASM inh)
CCOC(=O)c1c(NC(=O)c2ccccc2C)sc2c1CC(C)(C)OC2	PLK1 PBD block 21µM
O=C(Oc1ccc(Br)cc1C(=S)N1CCOCC1)c1ccc(F)cc1	PLK1 PBD block 12µM, VDR inh 79µM
Cc1ccc(OCCn2cc(C(=S)N3CCCC3)c3ccccc32)cc1C	PLK1 PBD block 3µM, Pin1 inh inconclusive
CCOC(=O)CS(=O)(=O)c1ccccc1	none
CN(C)CCCCl	none (no result: Tb PFK inh, PLK1 PBD block, S-ASM inh, Pin1 inh, VDR inh)
COc1cc2oc(=O)cc(-c3ccc(-c4sccc4C=O)cc3)c2c(OC)c1OC	none (no result: Tb PFK inh, PLK1 PBD block, S-ASM inh, Pin1 inh)
COc1cc(/C=C2\SC(=S)N(CC(=O)O)C2=O)ccc1OS(=O)(=O)c1ccc(C)cc1	PLK1 PBD block 21µM, VDR inh inconclusive
COc1cc(NC(=O)C/C(C)=N/NC(=O)C(=O)NCCO)c(OC)cc1Cl	PLK1 PBD block 27µM (no result: TDP1 inh)
N#Cc1ccc(CS(=O)(=O)c2nc3ccccc3s2)cc1	VDR inh inconclusive (no result: Tb PFK inh, PLK1 PBD block, S-ASM inh, Pin1 inh)
Cc1c(C(=O)N2CCOCC2)c(S(=O)(=O)Nc2ccc(OC(F)(F)F)cc2)c(C)n1C	none
CN(CP(=O)(O)C(O)c1ccccc1)S(C)(=O)=O (stereo not drawn)	none
Cc1ccc([N+](=O)[O-])cc1NC(=O)C(C)NS(=O)(=O)c1ccc(F)cc1 (stereo not drawn)	PLK1 PBD block 24µM (no result: TDP1 inh)
Cc1cc(C(=O)c2cccs2)c(N)s1	PLK1 PBD block 24µM, VDR inh inconclusive
Cc1cc(O)c(C=O)c2c1C(=O)Oc1c(C)c(O)c3c(c1O2)C(O)OC3=O (stereo not drawn)	TDP1 inh 7.9µM, VDR inh 6.3µM (no result: Tb PFK inh, PLK1 PBD block, S-ASM inh, Pin1 inh)
Cc1ccc(S(=O)(=O)Nc2ccnc3ccccc23)cc1	PLK1 PBD block 27µM, VDR inh inconclusive
CCOC(=O)c1cccc(NC(=O)c2ccc3snnc3c2)c1	none (no result: Tb PFK inh, PLK1 PBD block, S-ASM inh)
COc1ccc(-c2nc3scc(CCNS(=O)(=O)c4ccc(Oc5ccccc5)cc4)n3n2)cc1OC	none (no result: Tb PFK inh, PLK1 PBD block, S-ASM inh)
CCOC(=O)c1c(-c2ccc(OCC)cc2)csc1NC(=O)CCN1C(=O)c2ccccc2C1=O	none (no result: PLK1 PBD block, S-ASM inh, Pin1 inh, VDR inh)
CCCNC(=O)CSc1nc2nc(C)c(Cc3ccccc3Cl)c(C)n2n1	none (no result: Tb PFK inh, PLK1 PBD block, S-ASM inh)
CCC(=O)Nc1ccc(C2C(=O)c3ccccc3C2=O)cc1	PLK1 PBD block 24µM (no result: TDP1 inh)
CN(C)c1ccc(S(=O)(=O)NCC(=O)NCc2ccccc2)cc1[N+](=O)[O-]	PLK1 PBD block 12µM, VDR inh inconclusive (no result: TDP1 inh)
CN(c1ccccc1)c1ccc(/C=C(/CCC(=O)O)c2nc3ccccc3s2)cc1[N+](=O)[O-]	PLK1 PBD block inconclusive (no result: Tb PFK inh, Pin1 inh, TDP1 inh)
Cc1ccccc1OCCN1C(=O)C(=O)c2cccc(C)c21	PLK1 PBD block inconclusive, VDR inh 50µM
COc1cc(/C=C/C(=O)c2ccc(Cl)s2)cc(OC)c1O	S-ASM inh inconclusive, VDR inh 56µM
Cc1ccc(S(=O)(=O)NNc2ccccc2)cc1	Tb PFK inh inconclusive, PLK1 PBD block 28µM, VDR inh inconclusive
CCCCCCCCCCCCCCNCCO	none (no result: Tb PFK inh, PLK1 PBD block, S-ASM inh, Pin1 inh, TDP1 inh)

Screening data from PubChem.
